Screening data: PubChem, several laboratories
Lmaj promast = Leishmania major promastigote growth inhibition, primary screen. 200,000 tested, 9% active. inhibition, % at 10 µM. AID 1063, 2008. Leishmania major promastigotes, resazurin fluorescence viability; in the data active means inhibition above about 50%;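 further: promastigotes grown with compound for 44 hours at 28 °C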
WT yeast gro inh = growth inhibition of WT strain, primary screen, mitochondrial fusion inhibitor project, WT and mutant strains, chemical genetic; AID 1362, 2008; 190,000 tested, 2.1% active; mitochondrial fusion phenotypic screen; inhibition, % at 10 µM; in the data active means inhibition above about 58%; tested in S. cerevisiae
RAM inhibit = inhibitors of the yeast RAM network, primary screen, dse1pr::URA3 reporter, 5-FOA selection; 190,000 tested, 1.8% active; S. cerevisiae dse1pr::URA3 reporter, 5-FOA growth OD615, 2 d; analog-sensitive cbk1-as2 kinase mutant strain; inhibition, % at 50 µM;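 active means inhibition above a set limit, 3 SD over mean compound inhibition, cut at about 8.4% in these data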;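 further: 0% = DMSO-only wells with no growth and 100% = 10 µM 1-NA-PP1 full growth; inhibition rescues growth on 5-FOA so higher OD means more RAM inhibition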
CHOP inhibitor = inhibitors of CHOP promoter induction, primary screen, cell-based, unfolded protein response, luciferase reporter. AID 2732, 2010. CHO-K1 CHOP-promoter luciferase, tunicamycin-induced, 15-18 h. 220,000 tested, 3.8% active. inhibition, % at 10 µM;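 active means compounds that reduced the stress-induced luciferase reporter signal by more than about 70% of percent inhibition, limit read from the data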;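 further: 0% = tunicamycin plus vehicle and 100% = wells without tunicamycin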
Numbers without * were called inactive; x = not tested or not shown. Rows were chosen to be rich in hits. Some 13% of all compounds tested hit in one or more screens of this group.

SMILES	Lmaj promast	WT yeast gro inh	RAM inhibit	CHOP inhibitor
CCc1nn(C(C)C(=O)NCCN2CCN(c3cccc(C)c3C)CC2)c(=O)c2cc3occc3n12 (configuration not stated)	85*	58	1	59
O=C(CNc1ccccc1)N/N=C/c1ccc([N+](=O)[O-])o1	100*	-1	3	-1
CN(c1ccc([N+](=O)[O-])cc1/C=N/NC(=O)COc1ccccc1)C1CCCCC1	91*	20	4	-1
CC(=O)NC1(NC(C)=O)CCN(C)CC1	-4	-1	0	8
CCOC(=O)C1CCN(C(=O)C23CC4CC(CC(C4)C2)C3)CC1	104*	4	-1	-11
COc1cccc(OC)c1OCCCN1CCOCC1	2	21	0	25
O=C(CCC(=O)OCC(F)(F)C(F)F)Nc1ccccc1F	-5	-4	0	-13
CCCCCCCCc1nc(SC(C)C(=O)O)n[nH]1 (configuration not stated)	-10	-7	-1	-2
CCOC(=O)C1(Cc2ccccc2)CCCN(Cc2cnn(CC)c2)C1 (configuration not stated)	16	8	-1	19
CSc1ccc(/C=N/NC(=O)c2ccc(O)cc2)cc1	96*	13	0	-15
Cc1ccc2oc(-c3cccc(NC(=O)C4CCCO4)c3)nc2c1 (configuration not stated)	-1	15	-1	2
CCOc1ccc(NS(=O)(=O)c2ccc(N)cc2)cc1	15	24	0	-19
CC(C)=CC1C(C(=O)Nc2ccc(Br)cn2)C1(C)C (configuration not stated)	5	27	1	76*
CC(C)CCNC(=O)c1ccc(CSCc2cccc(F)c2)o1	-1	26	2	90*
Cc1cc(C)n2nc(-c3ccco3)nc2n1	-3	9	1	11
O=C(NC(=S)Nc1cccc(O)c1)c1ccco1	x	x	x	7
Cc1ccc(NC(=O)c2cc(S(=O)(=O)NCCc3ccccc3)ccc2F)cc1Cl	-1	1	5	84*
Cc1cccc(-[n+]2c(C)cc(C)c3c(=O)[nH]c(=O)[nH]c32)c1	-6	1	0	15
CC(C)Cn1c(O)c(/C=C2\C=NN=C2c2ccccc2)sc1=S	13	63*	8	71*
O=C(CNS(=O)(=O)c1ccc(Br)cc1)N1CCN(c2ccc(F)cc2)CC1	2	26	2	39
O=C1CC(/C=C/c2ccc(Cl)cc2)=Nc2ccccc2N1	81*	-11	1	-74
Cc1cccc(OCc2nnc(SCC(=O)O)n2Cc2ccccc2)c1	-8	-7	4	28
Cc1ccc(-n2cccc2/C=C2\C(=N)N3N=C(C(C)C)SC3=NC2=O)cc1	-13	81*	7	13
COc1cc(Cl)ccc1NC(=S)N(CCN1CCOCC1)C1CCN(C(C)=O)CC1	1	1	1	-1
CN(C)C(=O)CSc1nnc(Cc2ccccc2)n1CC1CCCO1 (configuration not stated)	-4	1	1	9
SMILES	Lmaj promast	WT yeast gro inh	RAM inhibit	CHOP inhibitor
O=C(C(Sc1ccccc1)c1ccccc1)N1CCOCC1 (configuration not stated)	-4	-12	0	-2
CN1CCN(CC(O)COC(c2ccccc2)c2ccccc2)CC1 (configuration not stated)	-1	-10	1	6
CSc1nsc(N/N=C/c2ccc3c(c2)OCO3)c1C#N	-7	9	8	76*
COc1ccc(N2CCN(Cc3nc4scc(-c5ccccc5)c4c(=O)[nH]3)CC2)cc1	62*	19	1	40
COc1ccc(Cn2nnnc2C(c2cccs2)N2CCCCCC2)cc1 (configuration not stated)	57*	27	0	57
CCCc1ccc(-c2cc(C(=O)NC3=NCCS3)c3ccccc3n2)cc1	6	80*	3	15
Cc1ccc(C(=O)CSc2ncnc3sc4c(c23)CCC(C)C4)cc1 (configuration not stated)	-4	-11	8.6*	20
COC(=O)[C@H](C)[C@@H]1C[C@@]1(C)[C@@H](NC(=O)OCc1ccccc1)c1ccccc1	0	19	8.6*	13
O=[N+]([O-])c1ccc(O)c(-c2nc(-c3ccccc3)c(-c3cccs3)[nH]2)c1	38	72*	2	85*
CC(=O)OCc1c(C(F)(F)F)nn(C)c1Oc1cccc(C(F)(F)F)c1	-3	-8	3	75*
CC(=O)N(C)Cc1ccc(C(=O)CCl)cc1	101*	8	1	105*
O=C(c1cc2nc(-c3ccc(Cl)cc3)cc(C(F)(F)F)n2n1)N1CCOCC1	6	-10	2	50
